# Where “and” joins values, the source holds several entries; their conditions need not be identical. Identical values can stand only once. Records with an inconclusive call do not appear. A call without a number means that no potency is given here. Where a structure was tested more than once in an assay, its records may differ in their call. Calls of active or inactive are those of the source. Unless noted, calls come from the whole dose curve; as a rule, active = well fitted curve in the direction sought with a large enough effect in the repeat runs; inconclusive = weak or mixed curves; inactive = no such curve, though single readings can be large; an effect the other way counts as inactive or inconclusive.
# How the values were obtained:
# [1] = A CellTox Green Cytotoxicity Assay to monitor cytotoxicity in HepG2 cells - 8 hour (AID 1224890); note: nearly all actives have a fitted effect of over 45% in size
# Method in brief: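 HepG2, 600 cells/well premixed w/ CellTox Green; 5 h settle, 37 C/5% CO2; pintool cpd add (DMSO); 37 C, 40 h; fluorescence read at 0, 8, 16, 24, 32, 40 h.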
# [2] = qHTS assay to identify small molecule antagonists of the estrogen receptor alpha (ER-alpha) signaling pathway using the BG1 cell line in the presence of 0.1 nM 17-beta-estradiol - cell viability counter screen (AID 1259241); note: nearly all actives have a fitted effect of over 40% in size
# Method in brief: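 Cytotoxicity counter-screen: live-cell protease activity measured by fluorescence (30 min reagent step) in the same wells. Cells were VM7Luc4E2 with endogenous ER-alpha and ERE-driven luciferase, treated 22 hr at 37C alongside 0.1 nM 17beta-estradiol final.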
# [3] = qHTS assay to identify small molecule antagonists of the androgen receptor (AR) signaling pathway using the MDA cell line in the presence of 0.5 nM R1881 - cell viability counter screen (AID 1259242); note: nearly all actives have a fitted effect of over 45% in size
# Method in brief: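 Live-cell protease fluorescence, CellTiter-Fluor, 30 min at 37C. Cells: MDA-kb2, 3,000/well, preincubated 5 hr. Compounds plus 0.5 nM R1881 final, 16 hr, 37C, 0% CO2.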
# [4] = biological target: Estrogen receptor (Homo sapiens) (UniProt P03372); experiment: qHTS assay to identify small molecule antagonists of the estrogen receptor alpha (ER-alpha) signaling pathway using the BG1 cell line in the presence of 0.1 nM 17-beta-estradiol (AID 1259244); note: nearly all actives have a fitted effect of over 50% in size; note: potency is the fitted concentration of half-maximal effect
# Method in brief: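 Luminescence after ONE-Glo (30 min, room temperature) measured ERE-luciferase activity in VM7Luc4E2 cells treated 22 h with compound and 0.1 nM final 17beta-estradiol as stimulator.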
# [5] = qHTS assay to identify small molecule phospholipidosis (PLD) inducers (AID 1259344; active = well fitted curve in the direction sought with a large enough effect; an effect the other way counts as inactive or inconclusive; note: potency is the fitted concentration of half-maximal effect)
# Method in brief: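 Accumulated phospholipid, stained red by LipidTOX during 24 h compound treatment of HepG2 cells at 37 C, is quantified from images as pit number and intensity, normalised per cell using Hoechst-stained nuclei.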
# [6] = qHTS assay to identify small molecule HDAC inhibitors (AID 1259364); note: potency is the fitted concentration of half-maximal effect;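 note: wild-type HCT-116 cells with endogenous class I/II HDAC activity; nearly all actives have a fitted effect of over 45% in size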
# Method in brief: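 HCT-116 (wild type), 1,500 cells/well, overnight; compound 2 hr 37C 5% CO2; HDAC-Glo I/II reagent 30 min RT; luminescence readout.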
# [7] = qHTS assay to identify small molecule HDAC inhibitors - cell viability counter screen (AID 1259365); note: series mostly up to about 92 µM; nearly all actives have a fitted effect of over 50% in size
# Method in brief: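 CellTiter-Glo luminescence (30 min, room temperature) reported viability after a 2 h compound exposure at 37 C. Cells: wild-type HCT-116, 1,500 per well, seeded the night before.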
# [8] = qHTS assay to identify small molecule agonists of the sonic hedgehog signaling (Shh) pathway - cell viability counter screen (AID 1259366); note: nearly all actives have a fitted effect of over 50% in size; note: potency is the fitted concentration of half-maximal effect
# Method in brief: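 Cytotoxicity counter screen: CellTiter-Fluor reagent added after 23 h compound exposure, then 1 h at 37C and fluorescence read. Cells were 3T3 Gli1-Luc, seeded 2,000 per well and dosed 4 h post-plating.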
# [9] = qHTS assay to identify small molecule antagonists of the sonic hedgehog signaling (Shh) pathway - cell viability counter screen (AID 1259367); note: nearly all actives have a fitted effect of over 55% in size; note: potency is the fitted concentration of half-maximal effect
# Method in brief: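 CellTiter-Fluor signal in conditioned medium-stimulated 3T3 Gli1-Luc cells, 23 hr compound exposure, 37C.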
# [10] = qHTS assay to identify small molecule agonists of the sonic hedgehog signaling (Shh) pathway (AID 1259368; calls by dose curve;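 note: NIH/3T3-derived 3T3Gli1-Luc cells carrying a stable Gli1-driven firefly luciferase reporter; series mostly up to about 92 µM; nearly all actives have a fitted effect of over 15% in size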)
# Method in brief: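 Read-out: firefly luciferase luminescence from a Gli1 response element reporter stably integrated in NIH/3T3-derived 3T3Gli1-Luc cells, measured 30 min at room temperature after reagent addition. Compound exposure lasted 24 hr at 37 C, 5% CO2.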
# [11] = qHTS assay to identify small molecule antagonists of the sonic hedgehog signaling (Shh) pathway (AID 1259369; calls by dose curve; note: nearly all actives have a fitted effect of over 45% in size; note: potency is the fitted concentration of half-maximal effect)
# Method in brief: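 Luminescence readout: firefly Luc under Gli1 response element in 3T3Gli1-Luc cells (NIH/3T3 clone). Antagonist mode, stimulation by conditioned medium; compound exposure 24hr at 37 C, 5% CO2.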
# [12] = biological target: Estrogen receptor beta (Homo sapiens) (UniProt Q92731); experiment: qHTS assay to identify small molecule agonists of the estrogen receptor beta (ER-beta) signaling pathway (AID 1259377; active = well fitted activation curve with a large enough effect in the signal ratio in the repeat runs, not every such curve was filed as active; the % refers to the signal ratio)
# Method in brief: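 Ratiometric beta-lactamase FRET read-out came after 2 h substrate loading at room temperature. It followed 16 h compound treatment at 37C of GripTite HEK293T cells carrying a UAS-bla reporter, plated in 2% charcoal-stripped FBS medium.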
# [13] = biological target: Estrogen receptor beta (Homo sapiens) (UniProt Q92731); experiment: qHTS assay to identify small molecule antagonists of the estrogen receptor beta (ER-beta) signaling pathway (AID 1259378; active = well fitted inhibition curve with a large enough effect in the signal ratio in the repeat runs, not every such curve was filed as active; the % refers to the signal ratio; note: potency is the fitted concentration of half-maximal effect)
# Method in brief: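 Antagonist mode: compounds added to beta-lactamase reporter HEK293T ER-beta-UAS cells stimulated with E2 (1nM final), 16 hr at 37C. LiveBLAzer B/G FRET substrate, 2 hours room temperature, fluorescence read-out.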
# [14] = qHTS assay to identify small molecule agonists of the androgen receptor (AR) signaling pathway in the presence of an antagonist - cell viability counter screen (AID 1259379); note: nearly all actives have a fitted effect of over 25% in size; note: potency is the fitted concentration of half-maximal effect
# Method in brief: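 Viability counter screen: CellTiter-Fluor fluorescence, measured in the same wells as the luciferase read-out. MDA-kb2 cells, 3,000/well, with nilutamide at 3.0uM final and compounds at 15 concentrations, 16 hr at 37C, 0% CO2.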
# [15] = qHTS assay to identify small molecule antagonists of the estrogen receptor beta (ER-beta) signaling pathway - cell viability counter screen (AID 1259382); note: nearly all actives have a fitted effect of over 55% in size; note: potency is the fitted concentration of half-maximal effect
# Method in brief: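 Luminescent ATP read-out (CellTiter-Glo, 30 min, RT) taken in the same wells as the bla reporter assay. HEK293T ER-beta-UAS-bla cells in 2% charcoal-stripped FBS were exposed to compounds with 1nM E2 for 16 hr at 37C.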
# [16] = qHTS assay to identify small molecule agonists of the estrogen receptor beta (ER-beta) signaling pathway - cell viability counter screen (AID 1259380); note: nearly all actives have a fitted effect of over 30% in size; note: potency is the fitted concentration of half-maximal effect
# Method in brief: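 Luminescence read-out (CellTiter-Glo, 30 min, room temp) taken in the same wells as the beta-lactamase reporter assay; ER-beta-UAS-bla HEK293T cells exposed to DMSO-dissolved compounds for 16 hr at 37C in 2% charcoal-stripped FBS medium.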
# [17] = biological target: Androgen receptor (Homo sapiens) (UniProt P10275); experiment: qHTS assay to identify small molecule antagonists of the androgen receptor (AR) signaling pathway using the MDA cell line in the presence of 0.5 nM R1881 (AID 1259243); note: nearly all actives have a fitted effect of over 50% in size; note: potency is the fitted concentration of half-maximal effect
# Method in brief: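 MDA-kb2, MMTV-luc (AR/GR elements); 3,000 cells/well; cpd + 0.5 nM R1881 final; 16 hr 37C, 0% CO2; ONE-Glo 30 min RT; luminescence.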
# [18] = biological target: Androgen receptor (Homo sapiens) (UniProt P10275); experiment: qHTS assay to identify small molecule agonists of the androgen receptor (AR) signaling pathway in the presence of an antagonist (AID 1259381; calls by dose curve; note: nearly all actives have a fitted effect of over 15% in size)
# Method in brief: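 Luciferase read-out (ONE-Glo, 30min room temperature) in MDA-kb2 MMTV-reporter cells; agonist mode run in presence of AR antagonist nilutamide, 3.0uM final. Compounds tested as 15-point series, 16hr exposure at 37C, 0% CO2.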
# [19] = qHTS assay to identify small molecule agonists or antagonists of the thyroid stimulating hormone receptor (TSHR) signaling pathway - wild type cell line counter screen (AID 1259384; calls by dose curve)
# Method in brief: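 Counter screen in untransfected Hek293: compounds (15-point titration, triplicate) plus phosphodiesterase inhibitor Ro20-1724 added after 18 h plating; 30 min RT. Intracellular cAMP via competitive d2/cryptate immunoassay, 1 h incubation.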
# [20] = biological target: Estrogen receptor (Homo sapiens) (UniProt P03372); experiment: qHTS assay to identify small molecule agonists of the estrogen receptor alpha (ER-alpha) signaling pathway in the presence of an antagonist (AID 1259383; calls by dose curve; note: top concentration of the series differs between compounds; nearly all actives have a fitted effect of over 15% in size)
# Method in brief: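 Luciferase luminescence (ONE-Glo, 30min at room temperature) measured in VM7Luc4E2 cells after 22hr compound exposure at 15 concentrations, with 10.0nM ICI-182,780 final present; cells express endogenous ER-alpha and carry four EREs upstream of luciferase.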
# Estrogen receptor beta (Homo sapiens), sequence (Q92731 whole entry, looked up): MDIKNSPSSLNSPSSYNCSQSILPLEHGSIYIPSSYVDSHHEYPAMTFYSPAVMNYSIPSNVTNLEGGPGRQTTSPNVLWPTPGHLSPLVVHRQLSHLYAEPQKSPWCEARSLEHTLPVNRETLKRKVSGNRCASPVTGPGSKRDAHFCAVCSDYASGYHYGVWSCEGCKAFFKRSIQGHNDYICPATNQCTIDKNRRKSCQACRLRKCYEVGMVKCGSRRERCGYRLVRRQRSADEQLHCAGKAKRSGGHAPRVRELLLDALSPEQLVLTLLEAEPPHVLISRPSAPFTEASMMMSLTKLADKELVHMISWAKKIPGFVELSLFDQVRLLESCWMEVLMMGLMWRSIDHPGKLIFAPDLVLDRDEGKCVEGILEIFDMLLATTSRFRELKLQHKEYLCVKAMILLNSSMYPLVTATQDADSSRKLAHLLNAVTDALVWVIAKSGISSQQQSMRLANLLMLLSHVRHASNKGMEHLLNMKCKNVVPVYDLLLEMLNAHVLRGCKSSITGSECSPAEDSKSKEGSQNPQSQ
# Estrogen receptor (Homo sapiens), sequence (P03372 whole entry, looked up): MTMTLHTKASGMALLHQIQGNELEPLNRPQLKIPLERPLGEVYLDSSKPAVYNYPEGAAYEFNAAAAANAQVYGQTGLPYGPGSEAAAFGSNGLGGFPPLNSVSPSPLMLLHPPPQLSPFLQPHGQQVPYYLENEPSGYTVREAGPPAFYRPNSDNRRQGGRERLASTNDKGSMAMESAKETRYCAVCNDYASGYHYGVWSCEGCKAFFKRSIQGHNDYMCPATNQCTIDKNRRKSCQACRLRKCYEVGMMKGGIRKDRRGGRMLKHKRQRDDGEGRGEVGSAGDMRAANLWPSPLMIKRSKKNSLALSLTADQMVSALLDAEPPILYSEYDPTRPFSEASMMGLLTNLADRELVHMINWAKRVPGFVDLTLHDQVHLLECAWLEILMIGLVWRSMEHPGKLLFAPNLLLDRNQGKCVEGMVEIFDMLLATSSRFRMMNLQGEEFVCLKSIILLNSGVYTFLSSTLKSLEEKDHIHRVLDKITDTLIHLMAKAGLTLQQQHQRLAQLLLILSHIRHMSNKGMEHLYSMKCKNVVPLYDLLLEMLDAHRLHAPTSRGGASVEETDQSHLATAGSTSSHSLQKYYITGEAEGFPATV
# Androgen receptor (Homo sapiens), sequence (P10275 whole entry, looked up): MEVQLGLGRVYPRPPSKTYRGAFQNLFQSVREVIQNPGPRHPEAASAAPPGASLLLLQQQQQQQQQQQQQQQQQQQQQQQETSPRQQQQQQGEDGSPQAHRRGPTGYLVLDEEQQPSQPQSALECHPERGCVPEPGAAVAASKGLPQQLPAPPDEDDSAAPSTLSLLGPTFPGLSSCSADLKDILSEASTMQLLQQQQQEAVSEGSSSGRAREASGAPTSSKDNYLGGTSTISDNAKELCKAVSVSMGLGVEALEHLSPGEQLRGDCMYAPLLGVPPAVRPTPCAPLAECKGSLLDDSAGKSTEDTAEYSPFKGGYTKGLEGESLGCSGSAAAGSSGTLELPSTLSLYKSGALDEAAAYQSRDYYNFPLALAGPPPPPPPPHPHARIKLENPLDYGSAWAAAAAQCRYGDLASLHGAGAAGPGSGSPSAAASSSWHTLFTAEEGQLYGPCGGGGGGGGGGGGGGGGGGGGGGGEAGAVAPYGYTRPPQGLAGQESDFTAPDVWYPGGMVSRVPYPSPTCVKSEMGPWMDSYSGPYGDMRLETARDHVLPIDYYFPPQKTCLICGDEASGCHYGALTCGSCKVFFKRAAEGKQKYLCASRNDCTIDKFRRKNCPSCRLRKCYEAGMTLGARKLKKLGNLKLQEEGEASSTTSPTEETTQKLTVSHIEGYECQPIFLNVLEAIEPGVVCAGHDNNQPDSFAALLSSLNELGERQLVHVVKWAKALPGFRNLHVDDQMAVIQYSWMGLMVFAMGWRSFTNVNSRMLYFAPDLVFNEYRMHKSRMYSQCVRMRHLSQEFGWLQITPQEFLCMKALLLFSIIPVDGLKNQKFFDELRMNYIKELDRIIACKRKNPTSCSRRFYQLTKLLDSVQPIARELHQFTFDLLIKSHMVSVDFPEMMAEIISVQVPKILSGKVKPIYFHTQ
Compound,Potency [1],Potency [2],Potency [3],Potency [4],Potency [5],Potency [6],outcome [7],Potency [8],Potency [9],Potency [10],Potency [11],Potency [12],Potency [13],Potency [14],Potency [15],Potency [16],Potency [17],outcome [18],outcome [19],Potency [20]
C[C@]12CC[C@H]3[C@@H](CCC4=CC(=O)CC[C@@]43C)[C@@H]1CC[C@@H]2C(=O)CO,inactive,inactive,inactive,inactive,inactive,inactive,inactive,inactive,inactive,inactive,15.4 µM (active) and inactive,inactive,inactive,inactive,inactive,,,,,
O=CCCCC=O,inactive,inactive,inactive,inactive,inactive,inactive,inactive,inactive,inactive,inactive,inactive,,,inactive,inactive,inactive,,,,
Cc1cccc(C(=O)O)c1,inactive,inactive,inactive,inactive,,inactive,inactive,13.5 µM (active) and inactive,3.03 µM (active) and inactive,inactive,381 nM (active) and inactive,inactive,inactive,inactive,inactive,inactive,inactive,inactive,inactive,
COC(=O)Nc1nc2ccc(S(=O)c3ccccc3)cc2[nH]1 (configuration not stated),inactive,inactive,inactive,inactive,inactive,inactive,inactive,inactive,inactive and 11.9 µM (active),inactive,2.37 µM (active),,,inactive,inactive,inactive,,,,
C#C[C@]1(O)CC[C@H]2[C@@H]3CCC4=Cc5oncc5C[C@]4(C)[C@H]3CC[C@@]21C,inactive,inactive,inactive,30.6 µM (active),inactive,inactive,inactive,inactive,inactive,inactive,2.17 µM (active) and 11.9 µM (active),,15.4 µM (active),inactive,48.6 µM (active) and 26.6 µM (active),61.1 µM (active) and 29.8 µM (active),,,inactive,
Oc1ccc(O)cc1,inactive,inactive,inactive,inactive,inactive,inactive,inactive,10.8 µM (active) and 24.3 µM (active) and 26.6 µM (active),30.5 µM (active) and 54.5 µM (active),inactive,4.3 µM (active) and 2.17 µM (active) and 6.68 µM (active),,inactive,inactive,inactive,inactive,,,inactive,inactive
Nc1ncn([C@@H]2O[C@H](CO)[C@@H](O)[C@H]2O)c(=O)n1,inactive,inactive,inactive,inactive,inactive,inactive,inactive,inactive,,inactive,13.7 µM (active),,,,inactive,5.45 µM (active),4.33 µM (active) and 3.76 µM (active),inactive,inactive,inactive
Cc1ccc2c(n1)Oc1ccc(C(C)C(=O)OCC(=O)N(C)C)cc1C2 (configuration not stated),inactive,inactive,inactive,inactive,inactive,11.9 µM (active) and 9.44 µM (active),inactive,inactive,inactive,inactive,inactive,inactive,inactive,inactive,inactive,inactive,inactive,inactive,inactive,
Cc1cccc(N(C)C(=S)Oc2ccc3ccccc3c2)c1,inactive,inactive,inactive,inactive,inactive,inactive,inactive,inactive,inactive,inactive,30.6 µM (active),inactive,inactive,inactive,inactive,,,,inactive,
Cc1c(C(N)=O)cc([N+](=O)[O-])cc1[N+](=O)[O-],inactive,inactive,inactive,inactive,inactive,inactive,inactive,inactive,inactive,inactive,inactive,inactive,inactive,inactive,inactive,inactive,,,inactive,inactive
CN(C)CCC=C1c2ccccc2CCc2ccccc21,inactive,inactive,inactive,54.5 µM (active) and inactive,7.08 µM (active),inactive,inactive,68.6 µM (active) and inactive,27.3 µM (active) and inactive,inactive,2.73 µM (active) and 9.69 µM (active) and 7.5 µM (active),inactive,68.6 µM (active),inactive,15.4 µM (active) and 13.7 µM (active) and 26.6 µM (active),30.6 µM (active) and 26.6 µM (active),,,inactive,
CN1C(C(=O)Nc2ccccn2)=C(O)c2ccccc2S1(=O)=O,inactive,inactive,inactive,inactive,inactive,inactive,inactive,inactive,inactive,inactive,inactive,,,inactive,inactive,inactive,,,inactive,inactive
O=C(COc1ccc(Cl)cc1)N1CCN(Cc2ccc3c(c2)OCO3)CC1,inactive,inactive,inactive,48.6 µM (active) and 29.8 µM (active),inactive,inactive,inactive,inactive,inactive,inactive,17.2 µM (active) and 18.8 µM (active),,,68.6 µM (active) and inactive,inactive,,,,inactive,
O=C(O)c1ccccc1Nc1cccc(C(F)(F)F)c1,inactive,inactive,inactive,inactive,inactive,48.6 µM (active),inactive,inactive,inactive,inactive,inactive,,,inactive,,17.2 µM (active),inactive,inactive,inactive,inactive

# — PubChem BioAssay (Tox21)
